Each structure is given as a SMILES string. In all, about 330,000 compounds went through this assay and about 670 (0.2%) were called active.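 How the source made its calls: active means activity change below a set negative limit, meaning inhibition stronger than a set level (cut at about -70% in these data); inconclusive means activity change between two set negative limits; inactive means the rest.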 The list comes from a sample in which actives are over-represented; it also holds similar structures and randomly drawn compounds.
On the % scale 0 is the no-effect control and ±100 the full control effect.

Sequence of Thyrotropin receptor (Homo sapiens) (P16473 whole entry, looked up): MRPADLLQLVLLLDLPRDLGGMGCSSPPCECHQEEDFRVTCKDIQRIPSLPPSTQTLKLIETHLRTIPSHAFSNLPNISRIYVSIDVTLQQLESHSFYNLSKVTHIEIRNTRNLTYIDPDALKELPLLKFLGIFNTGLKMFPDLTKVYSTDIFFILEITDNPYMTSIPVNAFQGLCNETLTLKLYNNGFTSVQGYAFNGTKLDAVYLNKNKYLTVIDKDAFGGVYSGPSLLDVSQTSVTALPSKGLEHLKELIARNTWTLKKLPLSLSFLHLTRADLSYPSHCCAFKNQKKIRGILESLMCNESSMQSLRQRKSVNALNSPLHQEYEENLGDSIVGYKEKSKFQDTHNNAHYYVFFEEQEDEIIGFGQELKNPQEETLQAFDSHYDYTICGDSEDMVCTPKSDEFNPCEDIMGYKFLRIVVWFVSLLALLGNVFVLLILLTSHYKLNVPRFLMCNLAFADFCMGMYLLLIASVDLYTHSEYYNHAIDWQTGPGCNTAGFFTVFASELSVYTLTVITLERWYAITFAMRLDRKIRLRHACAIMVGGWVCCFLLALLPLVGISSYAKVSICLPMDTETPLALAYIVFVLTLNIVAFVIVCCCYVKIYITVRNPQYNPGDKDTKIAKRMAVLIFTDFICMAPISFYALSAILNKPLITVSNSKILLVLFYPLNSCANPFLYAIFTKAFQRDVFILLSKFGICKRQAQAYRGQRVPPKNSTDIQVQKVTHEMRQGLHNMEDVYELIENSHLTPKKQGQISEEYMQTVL

The experiment has as its target Thyrotropin receptor (Homo sapiens) (UniProt P16473). The experiment in a line: Antagonists of the Thyroid Stimulating Hormone Receptor: HTS campaign. To be noted: TSHR-expressing cells, TSH-stimulated cAMP HTRF, 2 h; at 11.5 µM; stronger effect = lower value. The essentials: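 Freshly harvested TSHR cells receive pin-tooled compound, then EC80 TSH at 4nM final. After 2 hours at 37 deg C, antibody in lysis buffer and cAMP-d2 are added; 30 minutes at ambient temperature precede the HTRF read.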
For `O=C(CN1C(=O)NC2(CCCCCC2)C1=O)Nc1ccc([N+](=O)[O-])cc1`, the activity change, negative = inhibition is 0.839% (inactive).

`COc1ccc(CCNC(=O)C2CC3Cn4c(nc5cc(C)c(C)cc54)C3N2C)cc1` (configuration not stated): the activity change, negative = inhibition is -1.1% (inactive).

For `CN(C)c1ccc(CNC(=O)CN2C(=O)COc3ccc(S(=O)(=O)N4CCCC4)cc32)cc1`, the activity change, negative = inhibition was -5.17% (inactive).

`CC(C)C[C@H](NC(=O)[C@H](O)[C@H](N)Cc1ccccc1)C(=O)O`: the activity change, negative = inhibition is -6.27% (inactive).

Consider `CSc1ccc(CNC(=O)c2ccc(NC(=O)C3=CSCCO3)cc2)cc1`, for which the activity change, negative = inhibition is 17.8% (inactive).

Consider `COc1cc(NC(=O)c2ccccc2NS(=O)(=O)c2ccc(Cl)s2)cc(OC)c1`, for which the activity change, negative = inhibition was -75.8% (active).

As for `CN(CC(=O)Nc1cccc(F)c1)C(=O)C1CC(=O)N(CCc2ccccc2)C1` (configuration not stated), the activity change, negative = inhibition is 8.3% (inactive).

As for `Cc1cc(C#N)c(SCC(N)=O)nc1-c1ccc(F)cc1`, the activity change, negative = inhibition was -75.8% (active).

For the molecule `O=[N+]([O-])c1c(NCCO)cc(Sc2nc3ccccc3s2)c2nonc12`, the activity change, negative = inhibition was -94.3% (active).

`Cn1nccc1C(=O)NC1CCCc2c1cnn2-c1ccc(F)cc1F` (configuration not stated): the activity change, negative = inhibition is -37.7% (inactive).

`Cn1cc(CCC(=O)NCc2ccc3c(c2)OCO3)c2ccccc21`: the activity change, negative = inhibition was 5.66% (inactive).

For `CCOCCCNC(=O)C(NC(=O)c1ccc(=O)[nH]c1)c1ccc(C)cc1` (configuration not stated), the activity change, negative = inhibition was -1.24% (inactive).

Turning to `COc1ccc(N2C(=O)NC(NS(=O)(=O)c3ccc(Cl)cc3)(C(F)(F)F)C2=O)cc1` (configuration not stated), the activity change, negative = inhibition was -105% (active).

Turning to `Cn1nccc1C(=O)NC1CCCc2c1cnn2-c1ccccc1F` (configuration not stated), the activity change, negative = inhibition is -36.6% (inactive).

`CC(NC(=O)Cn1cc(C(F)(F)F)cc(Cl)c1=O)c1ccccc1` (configuration not stated): the activity change, negative = inhibition is 7.91% (inactive).

As to `CC(=O)Oc1ccccc1C(=O)Nc1ncc([N+](=O)[O-])s1`, the activity change, negative = inhibition was -80.5% (active).

As to `CC(=O)c1nn(-c2cccc(Br)c2)cc1C(=O)c1cccc2ccccc12`, the activity change, negative = inhibition is 7.96% (inactive).

For `CSc1ccccc1N1CCN(CCCCCC(=O)NC2CCCc3ccccc32)CC1` (configuration not stated), the activity change, negative = inhibition is -13.5% (inactive).

`COc1ccc(S(=O)(=O)NC2(C(F)(F)F)N=C3SCCN3C2=O)cc1` (configuration not stated): the activity change, negative = inhibition is 17.4% (inactive).

In the case of `C=CCn1c(SCc2ccc(C(=O)NCCO)cc2)nc2ccccc2c1=O`, the activity change, negative = inhibition was -4.95% (inactive).

In the case of `C/C(=N\NC(=O)c1cc(-c2ccc(O)cc2)nc2ccccc12)c1cccnc1`, the activity change, negative = inhibition is 0.505% (inactive).

For `Cc1ccc(C)c(N(CC(=O)NCc2ccco2)C(=O)CCC(=O)Nc2ccccn2)c1`, the activity change, negative = inhibition is 0.465% (inactive).

Turning to `[O-][n+]1onc2c1CCc1[nH]c(-c3ccccc3)nc1-2`, the activity change, negative = inhibition is -36.4% (inactive).

On to `Cc1cc(C)c2oc(C(=O)Nc3ccc(S(=O)(=O)Nc4nccc(C)n4)cc3)cc(=O)c2c1`, for which the activity change, negative = inhibition is -137% (active).

For `Cc1c(C)n2c(SCC(=O)NC3CCCC3)nnc2[nH]c1=O`, the activity change, negative = inhibition was -8.74% (inactive).

Take `COc1ccc(CCNC2=CC(=O)CC(C)(C)C2)cc1`: the activity change, negative = inhibition is -4.33% (inactive).

As for `O=C1C=C(c2cccc(Cl)c2O)C[C@@H](c2ccc(F)cc2)C1`, the activity change, negative = inhibition is -23% (inactive).

For `Cc1ccc(S(=O)(=O)NC2(C(F)(F)F)NC(=O)N(CCc3ccccc3)C2=O)cc1` (configuration not stated), the activity change, negative = inhibition was -3.44% (inactive).

For the molecule `Cc1ccc(C(=O)Nc2ncccc2C)cc1S(=O)(=O)N1CCOCC1`, the activity change, negative = inhibition was -1.78% (inactive).

Regarding `COc1ccccc1C(=O)NCCC(=O)N(C)Cc1cccnc1`, the activity change, negative = inhibition was 9.57% (inactive).

As for `Cc1nc2ccccc2c(=O)n1NC(=O)c1ccc(Cl)c([N+](=O)[O-])c1`, the activity change, negative = inhibition is -24.1% (inactive).

On to `Oc1c(Cl)cc(Cl)c(Cl)c1Cc1c(O)c(Cl)cc(Cl)c1Cl`, for which the activity change, negative = inhibition is -103% (active).

Consider `O=c1ccc(-c2ccc(S(=O)(=O)Nc3ccccc3)o2)n[nH]1`, for which the activity change, negative = inhibition was 14.7% (inactive).

Take `COc1cccc(N(CC(=O)NCc2ccccc2)C(=O)CCC(=O)Nc2nccs2)c1`: the activity change, negative = inhibition is -9.83% (inactive).

Turning to `COc1cccc(NC(=O)C2CCCN(c3ncnc4c3nc3n4CCCCC3)C2)c1` (configuration not stated), the activity change, negative = inhibition was -12.1% (inactive).

Consider `CCN(CC(=O)Nc1ccc(NC(C)=O)cc1)C(=O)C1CC(=O)N(Cc2ccc(C)cc2)C1` (configuration not stated), for which the activity change, negative = inhibition is 0.752% (inactive).

Take `Cc1cc(NC(=O)CN2C(=O)NC(C)(CCc3ccccc3)C2=O)no1` (configuration not stated): the activity change, negative = inhibition is 10.4% (inactive).

As to `CCCC1(C(=O)OC)NC(c2ccco2)C2C(=O)N(C)C(=O)C21` (configuration not stated), the activity change, negative = inhibition is -3.19% (inactive).

Turning to `O=C(NC(Nc1nc2ccc([N+](=O)[O-])cc2s1)(C(F)(F)F)C(F)(F)F)c1ccccc1`, the activity change, negative = inhibition is -78.9% (active).

With `O=C(CCSCCc1ccccn1)Nc1nccs1`, the activity change, negative = inhibition was -1.45% (inactive).

As to `Cc1ccc(S(=O)(=O)N2[C@@H](c3ccc(Br)cc3)C(C(=O)O)=C[C@H]2CC2CCCC2)cc1`, the activity change, negative = inhibition is -5.29% (inactive).

For the molecule `Cc1cnc(NC(=O)c2ccccn2)s1`, the activity change, negative = inhibition was 6.51% (inactive).

In the case of `O=c1cc(-c2ccccc2)[nH]c2nc(Cl)ccc12`, the activity change, negative = inhibition was -13.7% (inactive).

Regarding `Cc1c(NC(=O)Nc2ccccc2Cl)sc(=S)n1C`, the activity change, negative = inhibition is 46.2% (inactive).

Consider `CCOC(=O)c1ccc(NC(=O)c2nc[nH]c2C(=O)N[C@@H](CCCCNC(=O)OC(C)(C)C)C(=O)OC(C)(C)C)cc1`, for which the activity change, negative = inhibition was -6.71% (inactive).

As for `Cc1cccc(C)c1NC(=O)CSc1nc2c([nH]1)c(=O)n(C)c(=O)n2C`, the activity change, negative = inhibition was -2.1% (inactive).

For `NC(=O)COC(=O)c1cc(S(=O)(=O)N2CCN(c3ccccc3)CC2)ccc1Cl`, the activity change, negative = inhibition is -4.47% (inactive).

Turning to `CN(c1ccccc1)S(=O)(=O)c1cc(C(=O)Nc2nc3ccccc3[nH]2)ccc1Cl`, the activity change, negative = inhibition was -76.7% (active).

In the case of `CCOC(=O)[C@H]1[C@H]2COc3ccc(C)cc3[C@@H]2N2C(=O)CN(Cc3ccc(F)cc3)C(=O)[C@@]12C`, the activity change, negative = inhibition is -7.74% (inactive).

For the molecule `N#Cc1c(Cl)nc(-c2cccnc2)nc1-c1ccccc1`, the activity change, negative = inhibition is 3.65% (inactive).

Consider `CNC(=O)C1CCN(S(=O)(=O)c2c(C)noc2/C=C/c2cccc(C)c2)CC1`, for which the activity change, negative = inhibition was 9.08% (inactive).

`CS(=O)(=O)N(CC(=O)N/N=C/c1ccccn1)c1ccc(Oc2ccccc2)cc1`: the activity change, negative = inhibition is -9.31% (inactive).

As to `Cc1cc(=O)oc2c(C)c(OC(C)C(=O)NC3CCN(Cc4ccccc4)CC3)ccc12` (configuration not stated), the activity change, negative = inhibition was -2.61% (inactive).

In the case of `CC(NC(=O)CNC(=O)Cc1cccc2ccccc12)c1ccc(S(N)(=O)=O)cc1` (configuration not stated), the activity change, negative = inhibition is -28.1% (inactive).

On to `CCOCCCNC(=O)C(NC(=O)c1ccc(=O)[nH]c1)c1ccc(Cl)cc1` (configuration not stated), for which the activity change, negative = inhibition was -71.3% (active).

Regarding `COC(=O)c1ccc(S(=O)(=O)N2CCC(c3nc4ccccc4o3)CC2)cc1`, the activity change, negative = inhibition was -1% (inactive).

Turning to `O=C(Nc1ccccc1Cl)/C(Cl)=C(\Cl)S(=O)c1ccccc1` (configuration not stated), the activity change, negative = inhibition was -71.3% (active).

With `CCN(CC)C(=O)CSc1nnc(-c2ccc(S(=O)(=O)NCc3ccccc3Cl)cc2)o1`, the activity change, negative = inhibition is -13.6% (inactive).

For the molecule `CCN(c1ccccc1)S(=O)(=O)c1cc(C(=O)NCc2ccccn2)ccc1C`, the activity change, negative = inhibition was 0.209% (inactive).

Turning to `C/C(CCC(=O)OC[C@H]1O[C@H](C#Cc2ccccc2)C=C[C@@H]1Oc1ccc(C)cc1)=N\OC[C@@H](O)[C@H]1O[C@@H]2OC(C)(C)O[C@@H]2[C@H]1O`, the activity change, negative = inhibition is -3.15% (inactive).

With `CCOc1ccc(C(=O)NC2CCN(CC(=O)NCc3cccs3)CC2)cc1`, the activity change, negative = inhibition is 1.48% (inactive).

Regarding `Cc1ccnc(NS(=O)(=O)c2ccc(NC(=O)c3oc4ccccc4c3C)cc2)n1`, the activity change, negative = inhibition was -4.53% (inactive).

In the case of `CC(NC(=O)c1cc(=O)[nH]c2ccccc12)c1ccc(F)cc1F` (configuration not stated), the activity change, negative = inhibition is -93% (active).

For the molecule `NS(=O)(=O)c1cc(C(=O)NCCOc2ccccc2)c(Cl)cc1Cl`, the activity change, negative = inhibition is 8.26% (inactive).

With `Cc1cc(C)n2nc(C(=O)N(C)C(c3ccccc3)c3ccccc3)nc2n1`, the activity change, negative = inhibition is 0.111% (inactive).

Consider `O=C(CCN1C(=O)C2C3CCC(C3)C2C1=O)Nc1ccc(Cl)cc1Cl` (configuration not stated), for which the activity change, negative = inhibition was 1.9% (inactive).

Turning to `Cc1cccc(NC(=O)c2ccc(S(=O)(=O)N(C)c3ccccc3)cc2)n1`, the activity change, negative = inhibition is -19.5% (inactive).

Turning to `COc1cccc(CNS(=O)(=O)c2ccc3c(c2)CC(C)N3C(C)=O)c1` (configuration not stated), the activity change, negative = inhibition is -6.62% (inactive).

In the case of `Cn1c2cc(B(O)O)sc2c2cnn(Cc3ccccc3F)c(=O)c21`, the activity change, negative = inhibition is -27.6% (inactive).

Turning to `CCOC(=O)NN1C(=O)c2ccccc2NC1c1ccccc1O` (configuration not stated), the activity change, negative = inhibition is 8.06% (inactive).

Consider `O=C(CCNC(=O)Cn1ccc2ccccc2c1=O)NCCC1=CCCCC1`, for which the activity change, negative = inhibition is 9.22% (inactive).

Turning to `NC1CCN(O)C1=O` (configuration not stated), the activity change, negative = inhibition was 5.61% (inactive).

Regarding `CCOC(CNC(=O)C(=O)NCC(c1ccco1)N1CCN(c2ccc(OC)cc2)CC1)OCC` (configuration not stated), the activity change, negative = inhibition is 0.959% (inactive).

Turning to `CC(NC(=O)COC(=O)c1cc(=O)[nH]c2ccccc12)c1ccccc1` (configuration not stated), the activity change, negative = inhibition was -4.46% (inactive).

In the case of `N=C1C(c2nc3ccccc3s2)=C(O)CN1NC(=O)c1ccc([N+](=O)[O-])cc1`, the activity change, negative = inhibition was -1.44% (inactive).

`CCOC(=O)C1(CC2CCCCO2)CCN(Cc2nc(-c3cccs3)oc2C)CC1` (configuration not stated): the activity change, negative = inhibition was -7.01% (inactive).

For `CCOC(=O)C1(Cc2ccccc2C)CCCN(C(=O)c2ccc(COC)o2)C1` (configuration not stated), the activity change, negative = inhibition is 26.3% (inactive).

For `CSc1nc(N(C)NC(=O)c2cccc(C)c2)c2ccccc2n1`, the activity change, negative = inhibition was -3.52% (inactive).

`O=P(O)(CN1CCCCCC1)C1Cc2ccccc2C1`: the activity change, negative = inhibition is 34.6% (inactive).

For the molecule `CCN(CC(=O)Nc1ccccc1C(F)(F)F)C(=O)CSCc1c(C)noc1C`, the activity change, negative = inhibition is 4.59% (inactive).

As for `O=C1CCC(C(=O)N2CCCCO2)CN1Cc1cccc(C(F)(F)F)c1` (configuration not stated), the activity change, negative = inhibition is 15.4% (inactive).

For `CC(=O)Nc1ccc(NC(=O)CN2C(=O)COc3ccc(S(=O)(=O)N4CCCCC4)cc32)cc1`, the activity change, negative = inhibition was 0.648% (inactive).
